Measured values taken from PubChem BioAssay (NCATS).
Records with an inconclusive call do not appear. A number with no mark means an inactive call. Activity calls are given as the source filed them. Calls come from the whole dose curve; as a rule, active = well fitted inhibition curve with a large enough effect; inconclusive = small, poorly fitted or top-dose-only effect; inactive = flat fitted curve, though single readings scatter.

target: Glutathione peroxidase 1 (Homo sapiens) (UniProt P07203); experiment: Primary qHTS Assay for Inhibitors of Recombinant Selenoprotein Glutathione Peroxidase 1 (GPX1) (AID 1845191); conditions: recombinant GPX1, GR-coupled NADPH fluorescence, 15 min; series mostly up to 48.8 µM; activity, negative = inhibition: at the top concentration; note: nearly all actives have a fitted effect of over 65% in size
Sequence (P07203 whole entry, looked up): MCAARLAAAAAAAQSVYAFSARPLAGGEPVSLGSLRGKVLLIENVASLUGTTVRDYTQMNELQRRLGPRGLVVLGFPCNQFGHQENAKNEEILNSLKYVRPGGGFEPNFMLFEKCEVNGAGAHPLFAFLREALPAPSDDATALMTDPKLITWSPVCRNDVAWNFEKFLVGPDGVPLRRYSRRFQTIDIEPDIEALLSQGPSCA
Text: Assay Provider: Elias S.J. Arner MD PhD.
Department of Medical Biochemistry and Biophysics
Karolinska Institutet, Solna, Stockholm, Sweden
Selenoprotein glutathione peroxidases (GPX), like the ubiquitously expressed GPX1 and the ferroptosis modulator GPX4, enact their antioxidant activities by reducing hydroperoxides using glutathione. […] GPX1 and GPX4 inhibitors have thus shown promise as anti-cancer agents. Existing inhibitors are often promiscuous, or modulate GPX activity only indirectly, so novel direct inhibitors identified through screening against GPX1 and GPX4 could be valuable. Here, we developed optimized glutathione reductase (GR)-coupled GPX assays for the biochemical high-throughput screen (HTS) of almost 12,000 compounds with known mechanisms of action. Initial hits were triaged using a GR counter-screen, assessed for isoform specificity using a separate GPX2 assay, and were assessed for general selenocysteine-targeting activity using a thioredoxin reductase (TXNRD1) assay. With this suite of assays, we identified novel GPX1/GPX2- and GPX4-specific inhibitors and can here present a validated pipeline for future discovery research for selenoprotein-targeting agents.
SEQUENCE No. (e.g., 1, 2, 3, etc.); […] (e.g., Cells, Incubation, Reagent, etc.); VALUE; DESCRIPTION.
1; Reagent 1; 3 uL; GPx1 enzyme or no enzyme control in 1536-well, black, solid Greiner assay plate.
2; Compound; 25 nL; Kalypsis pin tool (Wako USA) equipped with a 1536-well pin head.
3; Incubation; 30 min; room temperature.
4; Reagent 2; 1 uL; 10 nM GPX1, 1 mM GSH, 0.5 mM CHP, 0.5 mM NADPH, 100 nM GR, 0.01% BSA substrate
5; Detection; Fluorescence; ViewLux microplate reader, excitation 340 nm and emission 450 nm.
6; Incubation; 15 min; room temperature.
7; Detection; Fluorescence; ViewLux microplate reader, excitation 340 nm and emission 450 nm.
NOTES (numbers refer to Sequence numbers above)
1. 3 uL of 16.66 nM GPX1 and 0.016% BSA in assay buffer (50 mM Tris-HCl, 2 mM EDTA (pH 7.5), 150 mM NaCl) was added to columns 3-48 of 1536-well assay plates using a BioRAPTR Flying Reagent Dispenser (Let's Go Robotics (LGR), Carlsbad, CA). A no-enzyme control (0.01% BSA in TES assay buffer) was added to columns 1-2.
2. 25 nL of test compounds and DMSO controls were added to each well with a pin tool (Kalypsys).
3. The assay plates were incubated for 30 minutes at room temperature.
4. 1 uL of master mix (500 nM glutathione reductase (GR), 5 mM reduced glutathione (GSH), 2.5 mM NADPH in assay buffer) was added. 1 uL of cumene hydroperoxide (CHP) ([2.5 mM] in 50% EtOH) was then added within 5 minutes to initiate the reaction. Final concentrations were: 10 nM GPX1, 1 mM GSH, 0.5 mM CHP, 0.5 mM NADPH, 100 nM GR, 0.01% BSA.
5. Initial fluorescence readout (t=0) at 340/450 nm was measured using a ViewLux multimodal detector (PerkinElmer, Waltham, MA).
7. Endpoint fluorescence readout (t=15) at 340/450 nm was measured 15 min after room temperature incubation.
Potency is the fitted concentration of half-maximal effect.

Compound	Potency	activity, negative = inhibition	outcome
CO[C@H]1O[C@@H]2O[C@@]3(C)CC[C@H]4[C@H](C)CC[C@@H]([C@H]1C)[C@@]24OO3	inactive		
O=C(NNCS(=O)(=O)O)c1ccncc1	5.7 µM (active)		
Cc1c(O)c(=O)ccn1C		-13.2% [at 98.3 µM]	
Cc1nc(NS(=O)(=O)c2ccc(N)cc2)nc(C)c1Br		-12.5%	
CC(/C=C/C=C(\C)C(=O)O[C@@H]1O[C@H](CO[C@@H]2O[C@H](CO)[C@@H](O)[C@H](O)[C@H]2O)[C@@H](O)[C@H](O)[C@H]1O)=C\C=C\C=C(C)\C=C\C=C(/C)C(=O)O[C@@H]1O[C@H](CO[C@@H]2O[C@H](CO)[C@@H](O)[C@H](O)[C@H]2O)[C@@H](O)[C@H](O)[C@H]1O		-15.4%	
O=C(Nc1ccc(O)cc1)c1ccccc1O		-10.4%	
CC[C@H]1OC(=O)[C@H](C)[C@@H](O[C@H]2C[C@@](C)(OC)[C@@H](O)[C@H](C)O2)[C@H](C)[C@@H](O[C@@H]2O[C@H](C)C[C@H](N(C)C)[C@H]2O)[C@](C)(O)C[C@@H](C)CN(C)[C@H](C)[C@@H](O)[C@]1(C)O	inactive		
CNC(=O)c1c(I)c(C(=O)NCC(=O)Nc2c(I)c(C(=O)O)c(I)c(C(=O)NCCO)c2I)c(I)c(N(C)C(C)=O)c1I		-6.36%	
CN1C(=O)OC(C)(C)C1=O		3.32%	
OCCN1CCN(CC/C=C2/c3ccccc3Sc3ccc(Cl)cc32)CC1			inactive
O=C1[O][Bi][O]c2ccccc21			inactive [at 0.4 µM]
CCOC(=O)C1=C(COCCN)NC(C)=C(C(=O)OC)C1c1ccccc1Cl (stereo not given)		-30.3%	
NC[C@@H]1CC[C@@H](N)[C@@H](O[C@H]2[C@H](O)[C@@H](O[C@H]3O[C@H](CO)[C@@H](O)[C@H](N)[C@H]3O)[C@H](N)C[C@@H]2N)O1		-28.4% [at 27.7 µM]	
CCCC(CCC)C(=O)OC1C[C@H]2CC[C@@H](C1)[N+]2(C)C (stereo not given in full)		-2.8%	
CC1(O)CCC(C(C)(C)O)CC1 (stereo not given)		2.62%	
CC(O)[C@H]1CC[C@H]2[C@@H]3CC[C@@H]4C[C@@H](O)CC[C@]4(C)[C@H]3CC[C@]12C (stereo not given in full)		-2.99% [at 98.3 µM]	
C=CCOc1ccc(CC(=O)O)cc1Cl		2.53% [at 98.3 µM]	
c1ccc2ccccc2c1			inactive
COC1=C(OC)C(=O)C(C/C=C(\C)CC/C=C(\C)CC/C=C(\C)CC/C=C(\C)CC/C=C(\C)CC/C=C(\C)CC/C=C(\C)CC/C=C(\C)CC/C=C(\C)CCC=C(C)C)=C(C)C1=O			inactive
COc1ccc2c(=O)c(C)c(-c3ccccc3)oc2c1CN(C)C		-17.1%	

Compound	Potency	activity, negative = inhibition	outcome
C[C@H]1O[C@@H](O[C@H]2[C@@H](O)C[C@H](O[C@H]3[C@@H](O)C[C@H](O[C@H]4CC[C@@]5(C)[C@H](CC[C@@H]6[C@@H]5C[C@@H](O)[C@]5(C)[C@@H](C7=CC(=O)OC7)CC[C@]65O)C4)O[C@@H]3C)O[C@@H]2C)C[C@H](O)[C@@H]1O	inactive		
Cc1cc(-c2ccc(N=Nc3ccc4c(S(=O)(=O)O)cc(S(=O)(=O)O)c(N)c4c3O)c(C)c2)ccc1N=Nc1ccc2c(S(=O)(=O)O)cc(S(=O)(=O)O)c(N)c2c1O		1.27%	
CNC(=O)OCc1cccc(COC(=O)NC)n1			inactive
CC(C)(O/N=C(\C(=O)N[C@@H]1C(=O)N2C(C(=O)[O-])=C(C[n+]3ccccc3)CS[C@H]12)c1csc(N)n1)C(=O)O	7.85 µM (active)		
C[C@H](NCCc1ccc(O)cc1)[C@H](O)c1ccc(O)cc1			inactive
CC(=O)[O][Al][O]C(C)=O		-5.17% [at 9.52 µM]	
C[C@@H]1O[C@@H]1P(=O)(O)O	11.1 µM (active)		
N=C(N)c1ccc(/C=C/c2ccc(C(=N)N)cc2O)cc1		-13%	
CC(=O)NCCCS(=O)(=O)O	inactive		
CC(C)[C@@H](C)/C=C/[C@@H](C)[C@H]1CC[C@H]2/C(=C/C=C3\C[C@@H](O)CC[C@@H]3C)CCC[C@]12C			inactive
C[Se]CC[C@H](N)C(=O)O		-5.13% [at 27.7 µM]	
CCC(C(=O)NC(N)=O)c1ccccc1 (stereo not given)		-19.1%	
Cc1ncc(COP(=O)(O)O)c(CN)c1O			inactive
Cc1cccc(C)c1NC(=O)C1CCCCN1C (stereo not given)			inactive
C(=C\c1ccncc1)/c1ccccc1			inactive [at 98.3 µM]
COC(=O)CCC[N+](C)(C)C		-7.54%	
CC(C)Cc1ccc([C@@H](C)C(=O)NS(C)(=O)=O)cc1		3.09%	
O=C(O)c1ccc(NC(=O)[C@H](Cc2ccc(O)cc2)NC(=O)c2ccccc2)cc1			inactive
NCCCC[C@H](N)C(=O)O			inactive [at 0.4 µM]
C/C(=C\C(=O)OCCCCCCCCC(=O)O)C[C@@H]1OC[C@H](C[C@@H]2O[C@H]2[C@@H](C)[C@H](C)O)[C@@H](O)[C@H]1O	inactive		
